In PubChem BioAssay (NCI) one finds growth inhibition data, which are given here for 37 compounds.

Where “and” joins values, the source holds several entries; their conditions need not be identical. Equal values may be shown once. Compounds without any hit were thinned out: in the full panel of roughly 79,000, 15% have a hit. Values without a mark were called inactive. Calls of active or inactive are those of the source. No stated cut-off is given here; in the data, active means growth inhibition above about 70%; inactive means the rest.

The test is described as follows: NCI Yeast Anticancer Drug Screen. Data for the cln2 rad14 strain (AID 165).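 Further: 0% = growth equal to vehicle treated cultures.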 As to conditions: S. cerevisiae cln2 rad14 strain, at 5.0 µM (retest, dose inferred, filed as 0.5), stronger effect = higher value. The essentials: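 Readout is yeast growth inhibition versus vehicle-treated controls, using a strain with cln2 and rad14 alterations exposed to compound.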
Regarding `OCC1OC(n2cnc3c(=S)nc[nH]c32)C(O)C1O` (configuration not stated), the growth inhibition is 20%.

Regarding `CCOC(=O)C(C(=O)c1ccccc1)C(=O)c1ccccc1`, the growth inhibition was 34%.

Turning to `COC1/C=C\C=C(/C)C(=O)Nc2cc3nc4ccc(Br)cc4oc-3c(c2=O)CC(C)CC(OC)C(O)C(C)/C=C(\C)C1OC(N)=O` (configuration not stated), the growth inhibition was 85% (active).

For `Nc1ccc([N+](=O)[O-])c(S(=O)(=O)O)c1`, the growth inhibition is -56%.

As to `CCOc1ccc2ccccc2c1C(Cc1ccc(Cl)cc1)NCCO` (configuration not stated), the growth inhibition was 1%.

In the case of `O=C1C(=Cc2ccc(O)cc2)N=C(c2ccccc2)N1n1c(-c2ccccc2)nc2ccccc2c1=O`, the growth inhibition is 18%.

On to `Cc1nc2ccccc2cc1CCl`, for which the growth inhibition was -47%.

`Cc1cc(NS(=O)(=O)c2ccc(N=Nc3cc(N=Nc4ccc(S(=O)(=O)Nc5cc(C)nc(C)n5)cc4)c4c(NC(=O)C(Cl)Cl)cccc4c3OC(=O)C(Cl)Cl)cc2)nc(C)n1` (tested in a mixture with another compound): the growth inhibition is 16%.

On to `CCCCCCN(CCCCCC)C(=O)C1=C(C)NC(C)=C(C(=O)N(CCCCCC)CCCCCC)C1`, for which the growth inhibition is 33%.

Consider `O=[N+]([O-])Cc1cnc2nncn2n1`, for which the growth inhibition is 2%.

Take `COc1ccc(N/N=C(\CCN(C)C)c2ccccc2)cc1`: the growth inhibition is 6%.

Regarding `O=C(O)/C(=C(/c1ccccc1)c1ccc(Cl)cc1)c1ccccc1`, the growth inhibition is 55%.

In the case of `c1ccc([P+](CCCCCCCC[P+](c2ccccc2)(c2ccccc2)c2ccccc2)(c2ccccc2)c2ccccc2)cc1`, the growth inhibition was 30%.

For `OCCNc1nc(NCCO)c2nc(-c3ccccc3)c(-c3ccccc3)nc2n1`, the growth inhibition is 6% and -2%.

As for `OC(c1ccccc1)(c1ccccc1)c1ccccc1` (tested in a mixture with another compound), the growth inhibition is -12%.

For the compound `CC(=O)Nc1c(Cl)c(Cl)c2c(c1Cl)Cc1cc(Cl)ccc1-2`, the growth inhibition was 97% (active).

Regarding `Cc1cc(C)nc(NS(=O)(=O)c2ccc(Nc3c4ccccc4nc4c(C(=O)NCCCN(CCO)CCO)cccc34)cc2)n1`, the growth inhibition was 70% (active).

As to `CCn1c2ccccc2c2ccc(N=Cc3ccc(N(C)C)cc3)cc21`, the growth inhibition is 0%.

With `O=C(C(=Cc1ccccc1)C(=O)c1ccccc1)c1ccccc1`, the growth inhibition was 50%.

In the case of `c1ccc(C2=NC(c3ccccc3)=NS(S3=NC(c4ccccc4)=NC(c4ccccc4)=N3)=N2)cc1` (configuration not stated), the growth inhibition is 20%.

In the case of `Nc1nc(-c2ccccn2)cc2ccccc12`, the growth inhibition is 21%.

In the case of `CCN(CC)CCCn1c2cc(=O)c(=O)cc-2[nH]c2cc(C)ccc21`, the growth inhibition is 5%.

On to `COc1cc(O)ccc1C(=S)SC`, for which the growth inhibition is 0%.

On to `O=[N+]([O-])C1=C(c2ccccc2)SC=C(c2ccccc2)S1`, for which the growth inhibition was 18% and 1%.

Turning to `N#CC1(C2SCCS2=O)C2=C(C(=O)c3ccccc3C2=O)N2CCCC21` (configuration not stated), the growth inhibition is 14%.

On to `O=C1C=CC(=O)C(C2OC(=O)C(Br)=C2Br)=C1` (configuration not stated), for which the growth inhibition is -10%.

With `CN1CCN(CCCN2c3ccccc3Sc3ccc(C(F)(F)F)cc32)CC1`, the growth inhibition was -31% and 3%.

`Cc1ccc(S(=O)(=O)C23C(N=NC2(C)C)C3(C)C)cc1` (configuration not stated): the growth inhibition was 8%.

On to `COC(=O)C(=O)C(C(=O)C(c1ccccc1)c1ccccc1)c1nc2n(c1O)/C(=N/C(=O)Nc1ccc(Cl)cc1)N=N2` (configuration not stated), for which the growth inhibition was -11%.

Turning to `O=C(O)c1ccc2c(c1)Cc1cc([N+](=O)[O-])ccc1-2`, the growth inhibition was -92%.

In the case of `O=c1[nH]c2cc([N+](=O)[O-])ccc2nc1/C=C(\O)c1ccc([N+](=O)[O-])cc1`, the growth inhibition was 4%.

As to `c1ccc(C(c2ccccc2)n2ccnc2)cc1`, the growth inhibition is -27%.

`c1ccc2c(c1)CNc1ccccc1-2`: the growth inhibition was 6%.

For `COC(=O)c1nnn(-c2ccc(S(N)(=O)=O)cc2)c1N`, the growth inhibition was 1%.

With `COC(=O)c1ccc(O)c(OC)c1`, the growth inhibition is -2%.

With `O=c1[nH]c(SCc2c(Cl)c(Cl)c(Cl)c(Cl)c2Cl)nc(=S)[nH]1`, the growth inhibition was -36%.

Regarding `Cc1nc2c(ccc3[nH]c4ccccc4c32)s1`, the growth inhibition is -16%.
